# Data reported in PubChem BioAssay (Tox21).
# Values without a mark were called inactive. The source made the active and inactive calls. Calls follow the shape of the full dose curve.
# Experiment: qHTS assay to identify small molecule agonists of the estrogen related receptor (ERR) signaling pathway from Tox21 library (AID 1224849); also: nearly all actives have a fitted effect of over 15% in size
# Conditions: ERR reporter cell line, ONE-Glo luciferase, 18 h; at 42.5 µM (top of the series)
# Source text: National Center for Advancing Translational Sciences [NCATS]
# NIH Chemical Genomics Center [NCGC]
# U.S. Environmental Protection Agency [EPA]
# National Institutes of Environmental Health Sciences [NIEHS]
# National Toxicology Program [NTP]
# Estrogen related receptors (ERRs), the first orphan nuclear receptors discovered, play an important role in the control of cellular energy metabolism. ERRs are required for high-energy production in response to the environmental challenges. ERR-alpha was also identified as an adverse marker for breast cancer progression; ERR-alpha-positive tumors have a poor prognosis. To screen and to identify environmental compounds that perturb the ERR signaling pathways could provide valuable information for potential therapeutic or preventive measures in the treatment of metabolic disease. For identifying ERR agonists, ERR cell line (provided by NTP) has been used to screen Tox21 10K library.
# The ERR cells were dispensed at 2,000 cells/5 ul/well in 1536-well white plates using a Multidrop dispenser. After the assay plates were incubated at a 37 C/5% CO2 incubator for 6 hours, 23 nL of compounds dissolved in DMSO, positive and negative controls or DMSO only was transferred to the assay plate by a pin tool. The plates were incubated at 37 C for 18 hours. 4 ul/well of One-Glo reagent was added into the assay plates using a Flying Reagent Dispenser. After 30-minute incubation at room temperature, the luminescence intensity in the plates was measured using a ViewLux plate reader.
# % is scaled to controls: 0 for no effect and ±100 for the full control effect.
row,SMILES,"activity change, positive = activation"
1,C[C@]12CC[C@@H]3c4ccc(O)cc4CC[C@H]3[C@@H]1CC[C@@H]2OC(=O)CCC1CCCC1,-30%

# Same assay, conditions: ERR reporter cell line, ONE-Glo luciferase, 18 h; at 92.4 µM (top of the series)
row,SMILES,"activity change, positive = activation"
1,C[C@]12CC[C@@H]3c4ccc(O)cc4CC[C@H]3[C@@H]1CC[C@@H]2OC(=O)CCC1CCCC1,-67.7%

# Same assay, conditions: ERR reporter cell line, ONE-Glo luciferase, 18 h; at 92.4 µM (top of the series) unless noted
row,SMILES,"activity change, positive = activation"
1,O=C=Nc1cccc(C(F)(F)F)c1,-56.5%
2,CCC(=O)C1CC(C(C)C)CC=C1C (stereo not given),5.57%
3,Oc1cccc(O)c1O,0.0681%
4,N#CCc1ccc(Cl)cc1Cl,0.109%
5,Cc1ccc2c(Br)cc(Br)c(O)c2n1,-65.3% [at 42.5 µM]
6,COc1ccccc1Oc1c(NS(=O)(=O)c2ccc(C(C)(C)C)cc2)nc(-c2ncccn2)nc1OCCO,-21.1% [at 42.5 µM]
7,COc1cc(N)c(Cl)cc1C(=O)NC1CCN(CCCOc2ccc(F)cc2)CC1OC (stereo not given),-39.2% [at 42.5 µM]
8,COC(=O)C1=C(C)NC(C)=C(C(=O)O[C@@H]2CCCN(Cc3ccccc3)C2)[C@@H]1c1cccc([N+](=O)[O-])c1,-34.6% [at 42.5 µM]
9,C=C1C[C@@]23CC[C@H]4[C@@](C)(CCC[C@@]4(C)C(=O)O[C@@H]4O[C@H](CO)[C@@H](O)[C@H](O)[C@H]4O)[C@@H]2CC[C@]1(O[C@@H]1O[C@H](CO)[C@@H](O)[C@H](O[C@@H]2O[C@H](CO)[C@@H](O)[C@H](O)[C@H]2O)[C@H]1O[C@@H]1O[C@H](CO)[C@@H](O)[C@H](O)[C@H]1O)C3,1.6%
10,O=c1[nH]c2ccc(Cl)cc2o1,4.04%
11,CCC(C)COC(C)=O (stereo not given),1.45%
12,CC1=C(Br)C(=O)C(Br)=C/C1=C(/c1ccccc1S(=O)(=O)O)c1cc(Br)c(O)c(Br)c1C,-55.4% [at 42.5 µM]
13,CN1C(=O)c2ccccc2C1=O,1.36%
14,CC(=O)OCC(=O)NCCCOc1cccc(CN2CCCCC2)c1,4.2% [at 42.5 µM]
15,CN1C[C@H](C(=O)N[C@]2(C)O[C@@]3(O)[C@@H]4CCCN4C(=O)[C@H](Cc4ccccc4)N3C2=O)C[C@@H]2c3cccc4[nH]cc(c34)C[C@H]21,-52.3% [at 42.5 µM]
16,CC(C)(O)c1ccc(CNC(=O)c2cccnc2Oc2ccc3nonc3c2)cc1,-39.3%
17,Oc1cc2c(cc1O)[C@H]1c3ccc(O)c(O)c3OC[C@@]1(O)C2,-31.7%
18,Brc1cc2ccccc2c2ccccc12,-24%
19,CC(C)c1nc(CN(C)C(=O)N[C@H](C(=O)N[C@@H](Cc2ccccc2)C[C@H](O)[C@H](Cc2ccccc2)NC(=O)OCc2cncs2)C(C)C)cs1,-41.1% [at 42.5 µM]

row,SMILES,"activity change, positive = activation"
1,CCCCCCNC(=O)n1cc(F)c(=O)[nH]c1=O,-8.15% [at 42.5 µM]
2,CC(=O)c1ccc([N+](=O)[O-])cc1,1.22%
3,CCCCCCCCC(CCCCCC)C(=O)O (stereo not given),-27.5%
4,CN1CCCC(n2nc(Cc3ccc(Cl)cc3)c3ccccc3c2=O)CC1 (stereo not given),-15.1% [at 42.5 µM]
5,CC(=O)Nc1ccc(C)cc1C,0.262%
6,CC(=O)OCCN(CCOC(C)=O)c1ccc(N=Nc2ccc([N+](=O)[O-])cc2C#N)cc1,-46.9%
7,CCCCCC[C@@H](O)C/C=C\CCCCCCCC(=O)O,-0.13%
8,CC(=O)Oc1ccc([N+](=O)[O-])cc1CCl,-12.3%
9,C=C(C)C(=O)OCCOCCOC(=O)C(=C)C,6.4%
10,Cc1cc(O)ccc1O,-73.6% (active)
11,C[C@H]1C[C@H](O)c2ccsc2S1(=O)=O,5.62% [at 42.5 µM]
12,OCCN1CCN(CCCN2c3ccccc3Sc3ccc(Cl)cc32)CC1,-48% [at 42.5 µM]
13,CCOC(=O)C1=C(C)NC(C)=C(C(=O)OC)C1c1cccc(Cl)c1Cl (stereo not given),-28.7% [at 42.5 µM]
14,C[C@@H](O[C@H]1OCCN(Cc2n[nH]c(=O)[nH]2)[C@H]1c1ccc(F)cc1)c1cc(C(F)(F)F)cc(C(F)(F)F)c1,-53.3% [at 42.5 µM]
15,Oc1c(I)cc(I)c2cccnc12,-8.8% [at 42.5 µM]
16,COc1cc(C(=O)NCCCCCC(=O)O)cc(OC)c1OC,1.72% [at 42.5 µM]
17,O=C1c2ccccc2C(=O)C1(O)O,-26.5%
18,CCCCCCCCCCCCCCN(CCO)CCO,-78.9%
19,CCCCCCCCCI,3.18%
